Test results: PubChem BioAssay (Tox21)
Inconclusive results are not listed. A call without a number means that no potency is given here. Calls of active or inactive are those of the source. Calls follow the shape of the dose curve; as a rule, active = well fitted inhibition curve with a large enough effect in the repeat runs; inconclusive = weak or mixed curves, or effect the other way; inactive = no such curve, though single readings can be large or run the other way.

What follows are compounds tested against Nuclear receptor subfamily 1 group I member 3 (Homo sapiens) (UniProt Q14994) (assay: qHTS assay to identify small molecule antagonists of the constitutive androstane receptor (CAR) signaling pathway (AID 1224838;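 also: HepG2 cells stably expressing hCAR with CYP2B6 luciferase reporter stimulated by CITCO; nearly all actives have a fitted effect of over 40% in size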)). Conditions: HepG2-CYP2B6-hCAR luciferase, CITCO-stimulated, 24 h; series mostly up to 92.4 µM.
Excerpt: U.S. Tox21 Program National Center for Advancing Translational Sciences [NCATS] NIH Chemical Genomics Center [NCGC] U.S. Environmental Protection Agency [EPA] National Institutes of Environmental Health Sciences [NIEHS] National Toxicology Program [NTP] U.S. Food and Drug Administration [FDA] Tox21 Assay Overview: The constitutive androstane receptor (CAR) is a nuclear receptor which regulates multiple drug metabolizing enzymes (DMEs) and transporters. Activating CAR will generally increase the transcription and subsequent translation of CYP2B6 and CYP3A4. These two DMEs represent about 50% of the drug metabolizing potential in the body. When CAR is deactivated, the metabolizing potential in the body will decrease, subsequently increasing the toxicity in the body or lowering the therapeutic potential of a pro-drug. Recently, there have also been studies performed indicating CARs role in energy metabolism and cancer therapy. Therefore, inhibiting CARs activity could have a potential effect on diabetes and cancer. Identifying environmental toxins and compounds which modulate CAR, through the use of the Tox21 10K compound collection, will be an important step in determining the toxicity and potential therapeutic effects these factors will have on the human body.
Tox21 Assay Protocol Summary: A double-stable (hCAR and CYP2B6-2.2kb) transfected cell line, derived from human hepatoma (HepG2) cells, was utilized for the duration of the quantitative high-throughput screens. The HepG2-CYP2B6-hCAR cells suspended in DMEM culture medium supplemented with 10% FBS, 5 ug/mL blasticidin, 0.5 mg/mL geneticin, 100 U/mL penicillin and 100 ug/mL streptomycin were dispensed at 2500 cells/4 uL/well in 1536-well white solid bottom plates using a Multidrop Combi. After the assay plates were incubated at 37 C/5% CO2 for 4 hrs, 23 nL of compounds at 15 concentrations (from 5-48 columns) or positive control (from 1 to 4 columns) were transferred to the assay plates using a Pintool station. One uL of CITCO, was added using a Flying Reagent Dispenser to generate a final concentration of 50 nM CITCO inside each well. After a 24 hr incubation period at 37 C/5% CO2, four uL of ONE-Glo reagent was added into the assay plates using a Flying Reagent Dispenser. After a 30 min incubation period at room temperature, the luminescence intensity in the assay plates was measured using a ViewLux plate reader.
Potency is read from the fitted curve at half-maximal effect.

Chain of Nuclear receptor subfamily 1 group I member 3 (Homo sapiens) (Q14994 whole entry, looked up): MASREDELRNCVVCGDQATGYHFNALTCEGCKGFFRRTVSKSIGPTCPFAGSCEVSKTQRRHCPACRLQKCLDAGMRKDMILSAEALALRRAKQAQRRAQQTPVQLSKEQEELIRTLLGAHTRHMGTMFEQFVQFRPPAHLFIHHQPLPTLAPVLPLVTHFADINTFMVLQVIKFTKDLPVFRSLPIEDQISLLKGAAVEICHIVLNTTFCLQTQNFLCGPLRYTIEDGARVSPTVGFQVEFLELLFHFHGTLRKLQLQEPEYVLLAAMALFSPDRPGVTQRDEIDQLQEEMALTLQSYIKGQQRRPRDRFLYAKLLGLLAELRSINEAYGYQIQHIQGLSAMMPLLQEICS

Compound	Potency	activity, negative = inhibition
CC1=CCC2C(C1)C2(C)C (stereo not given)	inactive	–
CC(C)c1cccc(C(C)C)c1N	inactive	–
NC1CCN(c2cccc(Cl)n2)CC1	inactive	–
Cc1ccc(N)cc1[N+](=O)[O-]	inactive	–
C1=C\CC/C=C\CC/C=C\CC/1	inactive	–
CC(C)(O)Cc1ccccc1	inactive	–
CCN(CC)C(=O)c1ccc(O)c(OC)c1	inactive	–
CO[Si](CCCNCCC[Si](OC)(OC)OC)(OC)OC	inactive	–
Cn1cnc2c(=O)[nH]c(N)nc21	inactive	–
CCCCCC[C@@H](CCC)C(=O)O	inactive	–
O=Cc1ccccc1[N+](=O)[O-]	inactive	–
CN(C)CCn1nnnc1SCC1=C(C(=O)O)N2C(=O)[C@@H](NC(=O)Cc3csc(N)n3)[C@H]2SC1	inactive	–
CC(C)c1ccc2oc3nc(N)c(C(=O)O)cc3c(=O)c2c1	inactive	–
C=C[Si](OC)(OC)OC	inactive	–
Cc1ccc(Nc2ccc(O)c3c2C(=O)c2ccccc2C3=O)cc1	inactive	–
CCCCNc1ccccc1	inactive	–
C#CC(O)CCCCC (stereo not given)	inactive	–
CCCC(C)C(=O)O (stereo not given)	inactive	–
CCn1c(=O)c2c(nc(/C=C/c3ccc(OC)c(OC)c3)n2C)n(CC)c1=O	inactive	–
N#CC1(O)CCCCC1	inactive	–

Compound	Potency	activity, negative = inhibition
CCOC(=O)Nc1ccc2c(c1)N(C(=O)CCN1CCOCC1)c1ccccc1S2	1190 nM (active)	–
Cc1ccccc1Br	inactive	–
COC(=O)C1=C(C)NC(C)=C(C(=O)OCC(C)=O)C1c1ccccc1[N+](=O)[O-] (stereo not given)	inactive	–
NC(=O)CCCCC1CCSS1 (stereo not given)	inactive	–
CCO[Si](CCCN=C=O)(OCC)OCC	inactive	–
CC1=CC(C)C(C=O)C(C)C1 (stereo not given)	inactive	–
Cc1nccn1CC1CCc2c(c3ccccc3n2C)C1=O (stereo not given)	inactive	–
CCCCCCCCCCCCI	inactive	–
CCN1CCCC(OC(=O)C(c2ccccc2)c2ccccc2)C1 (stereo not given)	inactive	–
FC(F)(F)C(F)(F)C(F)(F)C(F)(F)C(F)(F)C(F)(F)C(F)(F)C(F)(F)C(F)(F)C(F)(F)F	–	41.9% [at 8.39 µM] (inactive)
c1cc(CN2CCCCC2)cc(OCCCNc2nc3ccccc3s2)c1	inactive	–
O=C(O)c1ccccc1S	inactive	–
CCCCCCCCCCC1CO1 (stereo not given)	inactive	–
COc1cc(C)cc(O)c1	inactive	–
CC(C)(C)C(=O)/C=C/c1ccc(Cl)cc1	inactive	–
NS(=O)(=O)c1cc2c(cc1Cl)NC(CSCc1ccccc1)=NS2(=O)=O	inactive	–
C(=C(c1ccccc1)c1ccccc1)c1ccccc1	inactive	–
C=C(C)C1CC=C(C)C(O)C1 (stereo not given)	inactive	–
O=C(O)Cc1cc(I)c(Oc2cc(I)c(O)c(I)c2)c(I)c1	inactive	–
CCCCCN(CCCCC)C(=O)C(CCC(=O)O)NC(=O)c1ccc(Cl)c(Cl)c1 (stereo not given)	inactive	–
